Screens from PubChem BioAssay.
HT1080NT lethal: kills 2HG-producing HT-1080-NT fibrosarcoma cells; HT-1080-NT fibrosarcoma viability, CellTiter-Glo ATP luminescence, 48 h; Potency, µM (highest dose often 46.1 µM), inactives show top-dose activity, negative = less viability, usual class: cytotoxic; 360,000 tested, 1.6% active; AID 686970;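 note: NT is the 2HG producing partner of a matched IDH1 knockdown line; 0% = DMSO-treated cells and -100% = media-only wells without cells; nearly all actives have a fitted effect of over 55% in size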
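Toxicity toward the 2HG-producing NT line was scored as %Activity, normalised to DMSO and no-cell wells, from CellTiter-Glo luminescence after 48 hours' treatment.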
DT40 TDP1 no CPT: qHTS for Inhibitors of human tyrosyl-DNA phosphodiesterase 1 (TDP1): qHTS in cells in absence of CPT | DT40 Tdp1-/- hTDP1 cells, no CPT, ATP luminescence, 48 h | Potency, µM (top dose mostly 46.2 µM), without a hit: at the highest dose activity change, negative = growth inhibition, hits mostly inhibitors | 420,000 tested, 15% active | AID 686978, 2013; note: % is set by controls: 0 for no effect and ±100 for the full control effect; nearly all actives have a fitted effect of over 55% in size
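Growth kinetics read by CellTiter-Glo luminescence after ≥48 hr at 37 °C. Cells: DT40 Tdp1-/- stably carrying human TDP1, 400 per well, compound exposure in the absence of CPT (DMSO vehicle).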
TGFb SMAD3 inh: blocks TGF-b signaling; HepG2 CAGA-GFP TGF-b/SMAD3 reporter, GFP fluorescence, 18 h; TGF-beta stimulated, 500 pg/mL final; Potency, µM (titrated, usually from 46.1 µM), without a hit: top-dose activity, negative = inhibition, actives largely listed as inhibitors; 410,000 tested, 1.2% active; AID 588855; note: % is set by controls: 0 for no effect and ±100 for the full control effect; nearly all actives have a fitted effect of over 65% in size
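Cell-based qHTS in HEPG2 carrying a CAGA-GFP Smad reporter; compounds added before 500 pg/mL final TGF-beta, 18 h incubation at 37 degrees C, GFP fluorescence quantified per cell by imaging cytometry.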
TDP1 cell CPT: growth inhibition of DT40 Tdp1-/-;hTDP1 cells with camptothecin (screen for TDP1 inhibitors). 420,000 tested, 12% active. Potency, µM (titrated, usually from 46.2 µM), for inactives: top-dose activity change, negative = growth inhibition, hits mostly inhibitors. chicken DT40 Tdp1-/-;hTDP1 cells + 20 nM CPT, ATP luminescence, 48 h; note: % is set by controls: 0 for no effect and ±100 for the full control effect; nearly all actives have a fitted effect of over 55% in size
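Chicken DT40 Tdp1-/- cells complemented with human TDP1, 400 cells/well, exposed to compounds plus 20 nM camptothecin for at least 48 h at 37 C; viability read as ATP content by CellTiter-Glo luminescence.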
HT1080 IDH1KD tx: HT-1080 IDH1 knockdown cell toxicity (counter line) | HT-1080 IDH1 knockdown viability, ATP luminescence, 48 h | Potency, µM (highest dose often 46.1 µM), for the others: at the top dose activity, negative = toxicity, actives largely listed as cytotoxic | 360,000 tested, 2% active | AID 686971;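 note: 0% = DMSO wells and -100% = cell-free medium wells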
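CellTiter-Glo luminescence after 48 h compound exposure at 37 degrees C of IDH1-knockdown HT-1080 cells in 5% FBS RPMI. %Activity scaled between DMSO wells and cell-free media wells, with curves fitted and assigned curve classes.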
HepG2 tox: counter-screen for TGF-b inhibitors: cytotoxicity in HepG2 cells; HepG2 CAGA-GFP viability, ATP luminescence, 18 h; Potency, µM (series often up to 46.1 µM), for inactives: top-dose activity change, negative = cytotoxicity, usual class: cytotoxic; 410,000 tested, 0.76% active; AID 588856
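CellTiter-Glo luminescence gave cytotoxicity after 18 hours at 37 degrees C. The cells were HepG2 CAGA-GFP in 1% FBS DMEM, stimulated with 500 pg/mL TGF-beta after compound addition. %Activity was normalised to no-cell wells (complete cell-killing) and DMSO (no toxicity), and curves were fitted and classified.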
* marks the source's active call; other numbers are inactive results; ? = inconclusive; nt = no result given. Shown are actives, neighbours in structure and some others; about 17% of the full set was active somewhere. Calls come from the whole dose curve; as a rule, active = well fitted curve in the direction sought with a large enough effect; inconclusive = small, poorly fitted or top-dose-only effect, or another doubt; inactive = no such curve, though single readings can be large; an effect the other way counts as inactive or inconclusive. Potency is the fitted concentration of half-maximal effect.

SMILES	HT1080NT lethal	DT40 TDP1 no CPT	TGFb SMAD3 inh	TDP1 cell CPT	HT1080 IDH1KD tx	HepG2 tox
O=C(CCCn1c(=O)c2ccccc2n(Cc2ccc(F)cc2Cl)c1=O)NCCc1ccc(Cl)cc1	nt	18µM*	-5%	?	nt	6%
COc1ccc(NC(=S)Nc2ccc3c(c2)c(=O)n(C)n3-c2ccccc2)cc1	-27%	?	34%	?	?	-10%
CC(C)(C)NC(=O)COc1coc(CN2CCN(Cc3ccccc3)CC2)cc1=O	-1%	-19%	0%	17%	19%	-2%
Cc1cccc(NC(=O)C2CCCN(S(=O)(=O)c3c(C)n[nH]c3C)C2)c1 (configuration not stated)	nt	?	-3%	-6%	nt	-1%
NC1=NC[C@H](c2ccccc2)N1CCc1cc(C(F)(F)F)cc(C(F)(F)F)c1	?	21µM*	11µM*	18µM*	?	-110%
N=c1c(C(=O)NCC2CCCO2)cc2c(=O)n3ccccc3nc2n1Cc1ccc(Cl)cc1 (configuration not stated)	-5%	16µM*	-6%	10µM*	7%	-21%
O=C(NCC(c1ccco1)N1CCCC1)c1cccc(S(=O)(=O)Nc2ccc(F)cc2)c1 (configuration not stated)	-8%	?	-6%	-30%	-7%	-16%
Cn1c(=O)c2c(ncn2CC(=O)OCC(=O)c2ccc(Cl)cc2)n(C)c1=O	-3%	0%	-7%	-1%	-3%	-7%
COc1cccc(-c2csc(N3CCN(CC(=O)NNC(=O)c4ccco4)CC3)n2)c1	4%	?	3%	?	2%	11%
CC(=O)c1cnc2c(C(=O)O)cnn2c1C	0%	1%	9%	7%	0%	4%
Cc1ccc(C)c(S(=O)(=O)Nc2ccc(O)c(C(=O)O)c2)c1	15%	7%	48%	-3%	7%	8%
CC(C(=O)Nc1ncc([N+](=O)[O-])s1)N1C(=O)c2ccccc2S1(=O)=O (configuration not stated)	1%	2%	20%	20%	7%	12%
CCN1CCN(CC(=O)Nc2cc(S(=O)(=O)N3CCCCC3)ccc2Cl)CC1	-7%	-10%	-21%	-25%	-11%	-9%
Cc1cc(Cl)ccc1OCC(=O)N(Cc1cccs1)C1CCS(=O)(=O)C1 (configuration not stated)	0%	?	-8%	?	-2%	-3%
O=C(COc1cc2oc(=O)c3c(c2cc1Cl)CCC3)NCCCn1ccnc1	2%	?	-4%	-13%	2%	-17%
COC(=O)/C(C#N)=C/c1c(N2CCN(c3ccccc3)CC2)nc2ccccn2c1=O	2%	-25%	34%	17%	1%	5%
CC(C)(C)c1ccc(C(=O)Nc2ccc(C(=O)NCc3cccnc3)cc2)cc1	1.6µM*	1.8µM*	6%	2.6µM*	1µM*	-1%
Cc1csc(NC(=O)CSc2nc3[nH]c(=O)cc(O)c3s2)n1	5.8µM*	15µM*	?	21µM*	5.2µM*	24%
O=C(CSC1=NCCN1)NC12CC3CC(CC(C3)C1)C2	-13%	15µM*	?	26µM*	-21%	-31%
O=C(Nc1ccc2c(c1)OCCO2)C(CCc1ccccc1)N(Cc1ccccc1)Cc1ccccc1 (configuration not stated)	7%	?	-28%	?	-5%	-10%
COc1cc(CN2CCN(c3ncccn3)CC2)cc(OC)c1	-1%	-2%	3%	-5%	10%	1%
O=C(c1csc2ccccc12)N1CCN(c2ccc(Cl)c(Cl)c2)CC1	1%	23µM*	-7%	21µM*	22%	8%
Cc1ccccc1CSc1ncc(Cl)c(C(=O)NCc2ccccc2)n1	nt	-29%	-9%	-28%	nt	0%
Cc1nn(-c2ccccc2)c(N2CCCC2)c1/C=N/NC(=O)c1cc(-c2cccs2)nc2ccccc12	-5%	15µM*	-6%	?	8%	8%
COc1ccc(-c2nn3c(=O)cc(CN4CCN(C(=O)c5ccc(C(C)(C)C)cc5)CC4)nc3s2)cc1	nt	2.9µM*	-7%	3.3µM*	nt	-4%
SMILES	HT1080NT lethal	DT40 TDP1 no CPT	TGFb SMAD3 inh	TDP1 cell CPT	HT1080 IDH1KD tx	HepG2 tox
O=C(Nc1cccc(F)c1)N1CC[C@@]2(CCCN(C(=O)c3ccco3)C2)C1	nt	-7%	nt	3%	nt	nt
C=CCOc1ccc(CN(C)CC(=O)Nc2ccc3c(c2)CCC3)cc1	-22%	?	?	23µM*	-20%	-19%
Cc1ccc(NC(=O)CSc2nnc(-c3cc(C)[nH]n3)n2N)c(C)c1	10%	3%	7%	7%	10%	-2%
Cc1nn(-c2ccccc2)c(N2CCCC2)c1/C=N/NC(=S)Nc1ccccc1F	?	?	0%	13µM*	?	-42%
CC[C@H](C)[C@H]1CNC(=S)N1CC1CCN(CCC(C)C)CC1	-3%	-24%	-4%	-26%	-2%	-23%
CCN(CC(=O)N1CCCC1)S(=O)(=O)c1cc(C)ccc1OC	10%	-3%	-18%	18%	4%	-1%
CCOC(=O)c1cc(S(=O)(=O)Nc2ccc(OC(F)(F)F)cc2)[nH]n1	nt	-15%	-5%	-29%	nt	-32%
COc1ccccc1Cc1c(-c2ccc(C#N)cc2)nc2c3ccccc3ccn12	-23%	21µM*	-30%	21µM*	-17%	-34%
CN(CCOc1ccccc1)CC(=O)Nc1cc([N+](=O)[O-])ccc1Cl	-4%	?	2%	-2%	-9%	-12%
CC1(C)Cc2cccc(OCC(=O)OCC(=O)Nc3ccc(S(N)(=O)=O)cc3)c2O1	-1%	3%	-17%	-17%	1%	0%
CCS(=O)(=O)c1ncc(N(Cc2cccc(F)c2)Cc2ccco2)c(C(=O)Nc2ccccc2Cl)n1	nt	6.5µM*	-5%	?	nt	-4%
CN(C(=O)CCc1ccccc1F)C1CCCN(Cc2ccccc2F)C1 (configuration not stated)	0%	16µM*	?	18µM*	-10%	1%
Nc1ncnc2c(C3OC(CO)C(O)C3O)c[nH]c12 (configuration not stated)	0.23µM*	0.15µM*	-3%	0.16µM*	0.15µM*	3.2µM*
C=CCC(NCc1ccccc1)c1ccc(Cl)cc1 (configuration not stated)	-6%	13µM*	?	?	-3%	-41%
